Experimental data published in PubChem BioAssay.
A number with no mark means an inactive call. A call without a number means that no potency is given here. For some assays here: Potency and affinity values are given separately. Calls of active or inactive are those of the source. Unless noted, no rule for the calls is given here.

Tests used:
[1] = antimalarial activity against Dd2 strain (AID 2302;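 active = growth inhibition above 50% at the single 2 µM test dose, taken to imply half-maximal potency below 2 µM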); conditions: P. falciparum Dd2 in RBCs, LDH growth readout, 72 h; at 2 µM; active compounds read high
[2] = human hepatoma cell viability loss – ATP luminescence, cytotoxicity control for P. falciparum antimalarial project, primary screen (AID 2303;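 active = inhibition above 50%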); conditions: HepG2 viability, 24-48 h, at 10 µM, active compounds read high
[3] = molecular target: L-lactate dehydrogenase (Plasmodium falciparum (isolate CDC / Honduras)) (UniProt Q27743); assay: PfLDH activity inhibition – cell lysate, 3D7 strain, counter-screen for P. falciparum growth inhibition project (AID 2304); conditions: P. falciparum 3D7 crude extract, LDH APAD/NBT absorbance; at 2 µM; active compounds read high
Chain of L-lactate dehydrogenase (Plasmodium falciparum (isolate CDC / Honduras)) (Q27743 whole entry, looked up): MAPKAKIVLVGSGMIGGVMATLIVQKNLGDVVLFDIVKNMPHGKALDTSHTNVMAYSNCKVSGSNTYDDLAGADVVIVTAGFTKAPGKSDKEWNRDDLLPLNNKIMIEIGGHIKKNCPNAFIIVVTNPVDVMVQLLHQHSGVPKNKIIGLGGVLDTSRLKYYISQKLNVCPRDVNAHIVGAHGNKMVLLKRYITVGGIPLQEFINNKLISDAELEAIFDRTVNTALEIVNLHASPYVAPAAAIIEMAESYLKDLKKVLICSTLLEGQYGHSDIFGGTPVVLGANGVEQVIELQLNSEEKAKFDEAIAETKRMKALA

[4] = inhibition of 3D7 malaria parasite growth – strain 3D7 (AID 2306); conditions: P. falciparum 3D7 erythrocytic growth, LDH absorbance, 72 h; at 2 µM; active compounds read high
[5] = molecular target: Calcium-dependent protein kinase 1 (Plasmodium falciparum (isolate 3D7)) (UniProt P62344); assay: PfCDPK1 kinase inhibitors, biochemical, TCAMS library (AID 1159585; cut-off not given, nearly all actives have IC50 up to about 0.98 µM;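 also: inhibitors leave more ATP so luminescence rises with inhibition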); conditions: recombinant PfCDPK1, Kinase-Glo ATP depletion luminescence
Chain of Calcium-dependent protein kinase 1 (Plasmodium falciparum (isolate 3D7)) (P62344 whole entry, looked up): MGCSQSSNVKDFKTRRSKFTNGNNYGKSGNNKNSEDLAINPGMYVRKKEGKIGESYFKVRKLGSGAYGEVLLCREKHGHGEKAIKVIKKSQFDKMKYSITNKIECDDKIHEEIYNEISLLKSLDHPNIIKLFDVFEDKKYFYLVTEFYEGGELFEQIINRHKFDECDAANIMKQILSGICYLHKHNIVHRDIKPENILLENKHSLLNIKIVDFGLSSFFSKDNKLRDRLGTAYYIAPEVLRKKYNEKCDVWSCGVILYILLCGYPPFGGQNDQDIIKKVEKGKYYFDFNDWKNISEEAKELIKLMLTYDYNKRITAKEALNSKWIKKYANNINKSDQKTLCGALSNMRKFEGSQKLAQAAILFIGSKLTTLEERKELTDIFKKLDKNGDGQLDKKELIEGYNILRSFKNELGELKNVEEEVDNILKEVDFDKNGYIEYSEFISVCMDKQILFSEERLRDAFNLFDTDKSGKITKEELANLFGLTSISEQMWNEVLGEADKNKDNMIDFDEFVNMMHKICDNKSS

[6] = molecular target: Plasmodium falciparum protein kinase 6 (PK6, PF3D7_1337100) (UniProt Q8IDW1); assay: PfPK6 kinase inhibitors, biochemical, TCAMS library (AID 1159586); conditions: recombinant PfPK6, Kinase-Glo ATP depletion luminescence
Chain of Plasmodium falciparum protein kinase 6 (PK6, PF3D7_1337100) (Q8IDW1 1-305): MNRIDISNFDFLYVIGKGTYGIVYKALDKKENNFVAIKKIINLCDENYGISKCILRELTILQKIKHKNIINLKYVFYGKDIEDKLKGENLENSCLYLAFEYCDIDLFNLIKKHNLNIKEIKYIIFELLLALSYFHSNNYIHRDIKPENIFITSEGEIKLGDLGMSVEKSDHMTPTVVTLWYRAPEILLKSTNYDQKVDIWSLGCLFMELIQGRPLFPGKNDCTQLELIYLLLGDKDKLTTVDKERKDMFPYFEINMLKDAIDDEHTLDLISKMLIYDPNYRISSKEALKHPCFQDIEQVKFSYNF

[7] = molecular target: Protein kinase 7 (PK7), Plasmodium falciparum 3D7 (PF3D7_0213400) (UniProt Q7YTF7); assay: inhibition of Plasmodium PK7 catalytic activity – biochemical, TCAMS antimalarial set, Kinase-Glo luminescence (AID 1159587); conditions: recombinant PfPK7, Kinase-Glo ATP depletion luminescence
Chain of Protein kinase 7 (PK7), Plasmodium falciparum 3D7 (PF3D7_0213400) (Q7YTF7 1-343): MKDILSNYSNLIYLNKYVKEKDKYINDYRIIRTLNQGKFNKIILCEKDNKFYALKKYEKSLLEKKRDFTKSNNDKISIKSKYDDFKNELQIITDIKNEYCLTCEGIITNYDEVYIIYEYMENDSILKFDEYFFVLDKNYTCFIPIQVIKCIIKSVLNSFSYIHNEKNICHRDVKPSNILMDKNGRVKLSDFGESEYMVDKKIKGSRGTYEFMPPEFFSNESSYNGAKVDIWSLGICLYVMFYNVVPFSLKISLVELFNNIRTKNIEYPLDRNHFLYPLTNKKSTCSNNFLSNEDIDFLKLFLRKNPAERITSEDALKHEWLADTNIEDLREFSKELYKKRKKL

[8] = molecular target: Calcium-dependent protein kinase 4 (Plasmodium falciparum (isolate 3D7)) (UniProt Q8IBS5); assay: PfCDPK4 kinase inhibitors, biochemical, TCAMS library (AID 1159588; cut-off not given, nearly all actives have IC50 up to about 0.91 µM); conditions: recombinant PfCDPK4, Kinase-Glo ATP depletion luminescence
Chain of Calcium-dependent protein kinase 4 (Plasmodium falciparum (isolate 3D7)) (Q8IBS5 whole entry, looked up): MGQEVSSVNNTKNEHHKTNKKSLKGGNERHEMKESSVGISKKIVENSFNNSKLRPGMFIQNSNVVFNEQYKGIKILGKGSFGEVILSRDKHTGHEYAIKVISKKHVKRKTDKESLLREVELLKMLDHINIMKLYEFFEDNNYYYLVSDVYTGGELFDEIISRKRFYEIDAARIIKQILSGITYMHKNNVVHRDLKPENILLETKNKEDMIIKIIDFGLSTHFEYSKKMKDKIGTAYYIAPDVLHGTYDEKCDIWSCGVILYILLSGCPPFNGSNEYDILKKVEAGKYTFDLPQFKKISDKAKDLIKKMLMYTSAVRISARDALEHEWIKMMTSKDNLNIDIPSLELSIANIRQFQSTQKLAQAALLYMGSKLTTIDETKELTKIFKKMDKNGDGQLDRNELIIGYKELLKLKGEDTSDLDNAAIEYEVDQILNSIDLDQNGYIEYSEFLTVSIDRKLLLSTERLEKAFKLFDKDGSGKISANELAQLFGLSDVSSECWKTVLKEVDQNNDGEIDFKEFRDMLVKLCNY

Row | Structure (SMILES) | growth inhibition [1] | inhibition [2] | inhibition [3] | growth inhibition [4] | outcome [5] | outcome [6] | outcome [7] | outcome [8]
1 | COc1cccc(C2CCN(CCN3CCC(NC(=O)c4ccc(-c5ccc(C(F)(F)F)cc5)cc4)CC3)CC2)c1 | 99% (active) | 46% | -7% | 99% (active) | inactive | inactive | inactive | inactive
2 | COc1ccccc1CCNc1nc(C)cc(N[C@@H](Cc2ccccc2)C(=O)NCc2cccs2)n1 | 73% (active) | 18% | 1% | 100% (active) | inactive | inactive | inactive | inactive
3 | CC[C@H](NC(=O)c1c(CN2CCC(N3CCCCC3)CC2)c(-c2ccccc2)nc2cc(O)ccc12)c1ccccc1 | 13% | 15% | 2% | 94% (active) | inactive | inactive | inactive | inactive
4 | COc1ccc(CCN2CC[C@H](Nc3nc(-c4ccc(F)c(F)c4)nc4ccccc34)C2)cc1S(N)(=O)=O | 64% (active) | 18% | -8% | 99% (active) | inactive | inactive | inactive | inactive
5 | COC(=O)c1cccc(NC(=O)NCCNc2ccnc(Nc3ccc(F)cc3)n2)c1 | 5% | 10% | -6% | 93% (active) | inactive | inactive | inactive | inactive
6 | CCC1(CC)C(=O)N=C(N2CCCCC2)N(C)C1=O | 66% (active) | -4% | 1% | 89% (active) | inactive | inactive | inactive | inactive
7 | COc1cc2nccc(Nc3cc(C)cc(O)c3)c2cc1OC | -2% | -6% | 0% | 97% (active) | inactive | inactive | inactive | inactive
8 | COc1ccc(NC(=O)CSc2nc(-c3ccccc3Cl)ns2)cc1 | 75% (active) | 11% | 0% | 96% (active) | inactive | inactive | inactive | inactive
9 | O=C(/C=C/c1ccc([N+](=O)[O-])cc1)N1CCC(NS(=O)(=O)c2cccc(C(F)(F)F)c2)CC1 | 8% | -2% | -1% | 94% (active) | inactive | inactive | inactive | inactive
10 | C[C@H](Cc1ccc(OCCCCOc2ccc(C[C@@H](C)NC[C@H](O)c3cccc(Cl)c3)cc2)cc1)NC[C@H](O)c1cccc(Cl)c1 | 92% (active) | 68% (active) | 7% | 100% (active) | inactive | inactive | inactive | inactive
